Each structure is given as a SMILES string. The panel holds about 83,000 compounds, 20% with a hit somewhere; the sample as a whole holds those more often.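 Single-dose data. Exposure time 48 hours. Values below 10 considered active.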 Values without a mark were called inactive. Calls of active or inactive are those of the source.

Test systems include NCI-H23 lung; NCI-H226 lung; NCI-H322M lung; HOP-62 NSCLC; NCI-H460 lung; A549/ATCC NSCLC; 786-0 renal; COLO 205 colon; DU-145 prostate; K-562 leukemia; MALME-3M melanoma; MDA-MB-231 breast; RXF 393 renal; SF-268 CNS; SF-539 CNS; UACC-257 melanoma; M14 melanoma; SF-295 CNS.
Experiment in all cases: NCI-60 one-dose screen, 48 h (100 = growth as untreated, 0 = no growth, -100 = all killed)
Conditions in all cases: 10 µM unless noted

Turning to `CCCCCCCCCCCCCCCCCCOP(=O)(O)O`, the growth is 106% in the assay on NCI-H23 lung; 98.8% in the assay with NCI-H226 lung; 103% in the assay on NCI-H322M lung; 100% in the assay with HOP-62 NSCLC; 101% with NCI-H460 lung; 105% in the assay with A549/ATCC NSCLC. Further, the growth is 116% with 786-0 renal; 111% with COLO 205 colon; 116% in the assay on DU-145 prostate; 110% with K-562 leukemia; 112% in the assay with MALME-3M melanoma; 96.6% with MDA-MB-231 breast. The growth in the assay with RXF 393 renal is 114%; in the assay with SF-268 CNS, 109%; with SF-539 CNS it was 104%; in the assay on UACC-257 melanoma it was 113%; in the assay on M14 melanoma, 99.4%.

In the case of `CC(=O)O.[In]`, the growth is 103% with NCI-H23 lung; 101% with NCI-H226 lung; 97.6% in the assay on NCI-H322M lung; 106% with HOP-62 NSCLC; 111% with NCI-H460 lung; 99.6% in the assay on A549/ATCC NSCLC. The growth with 786-0 renal was 101%; with COLO 205 colon it was 112%; in the assay on DU-145 prostate, 113%; with K-562 leukemia, 96.7%; in the assay with MALME-3M melanoma, 109%; in the assay with MDA-MB-231 breast, 116%. Moreover, the growth was 106% in the assay with RXF 393 renal; 103% in the assay with SF-268 CNS; 110% in the assay on SF-539 CNS; 94.3% in the assay on UACC-257 melanoma; 105% in the assay on M14 melanoma.

For the compound `CC1(C)N=C(N)N=C(N)N1c1cccc(CCCCOc2ccccc2)c1`, the growth in the assay with NCI-H23 lung was 24%; with NCI-H226 lung it was 43.4%; with NCI-H322M lung, 35.6%; with HOP-62 NSCLC, 11.4%; in the assay on NCI-H460 lung it was 4.82% (active); in the assay with A549/ATCC NSCLC, 11.2%. Also, the growth is 21.8% in the assay with 786-0 renal; 29.3% with COLO 205 colon; 27.6% in the assay on DU-145 prostate; 16.2% in the assay with K-562 leukemia; 43.1% with MALME-3M melanoma; 46.8% in the assay with MDA-MB-231 breast. In addition, the growth in the assay with RXF 393 renal is 50.2%; with SF-268 CNS it was 27.2%; in the assay with SF-539 CNS, 34.1%; with UACC-257 melanoma it was 28.7%; in the assay on M14 melanoma, 23.6%.

Take `COC(=O)c1cc(=O)nc(N/N=C/c2ccccc2O)s1`: the growth is 89% in the assay with NCI-H23 lung; 101% with NCI-H226 lung; 67.2% with NCI-H322M lung; 90.7% in the assay with HOP-62 NSCLC; 94.5% in the assay with NCI-H460 lung; 94.4% with A549/ATCC NSCLC. Moreover, the growth in the assay with 786-0 renal was 95.1%; in the assay with COLO 205 colon it was 93%; with DU-145 prostate, 111%; in the assay on K-562 leukemia, 78.8%; in the assay with MALME-3M melanoma, 82.5%; in the assay with MDA-MB-231 breast, 83.8%. The growth in the assay with RXF 393 renal was 99.7%; in the assay with SF-268 CNS, 88.1%; in the assay with SF-295 CNS, 81.4%; in the assay with SF-539 CNS, 106%; in the assay with M14 melanoma, 95.2%.

For `CCOC(=O)c1csc(-c2ccc(COC(=O)c3ccccc3)o2)n1`, the growth was 108% with NCI-H23 lung; 104% in the assay on NCI-H226 lung; 93.2% with NCI-H322M lung; 99.5% in the assay with HOP-62 NSCLC; 109% in the assay on NCI-H460 lung; 99.7% in the assay with A549/ATCC NSCLC. Also, the growth in the assay with 786-0 renal is 102%; with COLO 205 colon, 114%; in the assay with DU-145 prostate, 130%; in the assay on K-562 leukemia, 102%; in the assay with MALME-3M melanoma, 95.8%; in the assay with MDA-MB-231 breast, 107%. For the same compound, the growth in the assay on RXF 393 renal is 106%; with SF-268 CNS, 118%; in the assay on SF-295 CNS, 84.4%; with SF-539 CNS, 107%; in the assay on M14 melanoma it was 106%.

On to `CSCc1ncc(-c2ccc(C(F)(F)F)cc2)c(NC2CCCCCC2)n1`, for which the growth was 65.9% [25 µM] in the assay on NCI-H23 lung; 87.5% [25 µM] in the assay on NCI-H226 lung; 97.9% [25 µM] in the assay with NCI-H322M lung; 98.6% [25 µM] in the assay with HOP-62 NSCLC; 49.8% [25 µM] in the assay with NCI-H460 lung; 68.3% [25 µM] in the assay with A549/ATCC NSCLC. Further, the growth in the assay with 786-0 renal is 66.4% [25 µM]; in the assay with COLO 205 colon, 95% [25 µM]; with DU-145 prostate, 71.4% [25 µM]; in the assay on K-562 leukemia, 29.3% [25 µM]; in the assay on MALME-3M melanoma, 68.8% [25 µM]; in the assay on MDA-MB-231 breast, 56.2% [25 µM]. The growth with RXF 393 renal is 75.4% [25 µM]; in the assay on SF-268 CNS, 75.5% [25 µM]; in the assay with SF-539 CNS, 93.8% [25 µM]; in the assay with UACC-257 melanoma it was 74.1% [25 µM]; with M14 melanoma, 67.4% [25 µM].

For the compound `CCn1cnc(C[C@H](NC(=O)[C@@H](NC(=O)Nc2cc(C(F)(F)F)cc(C(F)(F)F)c2)C(C)C)C(=O)OC)c1`, the growth in the assay with NCI-H23 lung was -78.8% [100 µM] (active); in the assay with NCI-H226 lung it was -55.6% [100 µM] (active); in the assay on NCI-H322M lung, -95.9% [100 µM] (active); with HOP-62 NSCLC it was -97.9% [100 µM] (active); with NCI-H460 lung, -43.2% [100 µM] (active); with A549/ATCC NSCLC it was -71.4% [100 µM] (active). The growth in the assay on 786-0 renal is -87.5% [100 µM] (active); in the assay on COLO 205 colon, -94.1% [100 µM] (active); in the assay with DU-145 prostate it was -81.2% [100 µM] (active); in the assay with K-562 leukemia, -57.3% [100 µM] (active); in the assay on MALME-3M melanoma, -90.5% [100 µM] (active); in the assay with MDA-MB-231 breast, -94.2% [100 µM] (active). Besides, the growth is -86.2% [100 µM] (active) with RXF 393 renal; -68.4% [100 µM] (active) with SF-268 CNS; -96.3% [100 µM] (active) in the assay on SF-539 CNS; -95.1% [100 µM] (active) in the assay with UACC-257 melanoma; -93.8% [100 µM] (active) in the assay on M14 melanoma.

In the case of `CN1NC(c2ccccc2)NN(C)C1=O`, the growth with NCI-H23 lung was 107%; with NCI-H226 lung it was 102%; in the assay with NCI-H322M lung it was 89.8%; with HOP-62 NSCLC, 93.6%; with NCI-H460 lung it was 109%; in the assay on A549/ATCC NSCLC it was 101%. The growth in the assay with 786-0 renal is 102%; in the assay with COLO 205 colon, 105%; with DU-145 prostate, 122%; with K-562 leukemia, 89.3%; in the assay with MALME-3M melanoma, 84.8%; with MDA-MB-231 breast it was 108%. For the same compound, the growth in the assay on RXF 393 renal was 107%; in the assay on SF-268 CNS, 102%; with SF-295 CNS, 83.5%; in the assay with SF-539 CNS, 106%; with M14 melanoma, 108%.
